Shown are actives, neighbours in structure and some others; about 2.4% of the full set was active somewhere.
D2 PAM-1 = positively modulates the human D2 dopamine receptor allosterically; HEK293 T-REx D2, calcium flux, EC20 dopamine potentiation; potentiation, % at 10 µM; 340,000 tested, 0.34% active;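 active means potentiation over 3 SD above the plate norm, cut at about 30% in these data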
Target sequence (P14416 whole entry, looked up): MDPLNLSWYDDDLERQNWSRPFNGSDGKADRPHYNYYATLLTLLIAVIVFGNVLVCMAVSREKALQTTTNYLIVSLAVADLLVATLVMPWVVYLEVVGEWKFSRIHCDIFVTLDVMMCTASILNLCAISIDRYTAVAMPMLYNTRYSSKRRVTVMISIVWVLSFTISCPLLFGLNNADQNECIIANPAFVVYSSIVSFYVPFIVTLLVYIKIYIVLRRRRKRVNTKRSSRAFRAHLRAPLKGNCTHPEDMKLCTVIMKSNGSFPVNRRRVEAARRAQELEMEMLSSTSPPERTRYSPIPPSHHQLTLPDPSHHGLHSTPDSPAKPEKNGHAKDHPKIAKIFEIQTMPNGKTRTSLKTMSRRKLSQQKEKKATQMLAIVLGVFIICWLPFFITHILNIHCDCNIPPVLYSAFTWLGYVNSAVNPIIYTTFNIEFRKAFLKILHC
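Calcium flux readout, no-wash dye, 1 read/s. Inducible HEK293 Trex D2 line, overnight 30 C. Compound alone 180 s (agonist flags), then EC20 dopamine, another 180 s to score potentiation.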
D2 ag-1 = agonists of human D2 dopamine receptor | 340,000 tested, 0.53% active | HEK293 T-REx D2 cells, calcium flux agonist mode | activation, % at 2 µM | P14416 | AID 485358;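 active means activation over 3 SD above normal in the single-dose calcium agonist read, cut at about 30% in these data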
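Tetracycline-induced HEK293 Trex cells with D2 receptor force-coupled to calcium signaling, plated overnight at 30 C and loaded with no-wash calcium dye. Calcium flux read kinetically for 180 s after compound addition; responses flag agonists.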
D2 ag-2 = human D2 receptor agonism in beta-arrestin assay. activation, % (concentration not given with the values). 360,000 tested, 0.084% active. P14416. DiscoveRx PathHunter D2 beta-arrestin, luminescence, 90 min; 100% = 57 uM dopamine signal; in the data active means activation above about 40%; inconclusive means between about 15% and that limit
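Agonist mode: compounds alone added to overnight-plated D2 PathHunter cells for 90 min at 37 C, with 57 uM final dopamine (EC100) defining full response. Beta-arrestin recruitment detected by chemiluminescent reagent, read after 1 h at ambient temperature.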
D2 PAM-2 = human D2 receptor positive allosteric modulation. P14416. DiscoveRx D2 beta-arrestin cells, luminescence, 90 min; 100% = 57 uM dopamine signal. potentiation, % (concentration not given with the values). 360,000 tested, 0.23% active; in the data active means potentiation above about 50%; inconclusive means mostly about 30% to 49%
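PathHunter beta-arrestin assay in DiscoveRx D2 cells. Compounds were added with an EC20 of dopamine (50 nM final) for 90 min at 37 deg C. Luminescence was read 1 h after detection reagent, with 57 uM dopamine as the EC100 control.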
D2 antagonist = D2 dopamine receptor (human) antagonism | HEK293 TREx D2 cells, calcium flux, dopamine EC80 | inhibition, % at 10 µM | 340,000 tested, 2% active | AID 485344; in the data active means inhibition above about 30%; inactive means below that, where a call was filed
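Tetracycline-induced HEK293 T-REx cells expressing D2 force-coupled to calcium signalling were dye-loaded, exposed to compound for 180 s, then challenged with an EC80 of dopamine; calcium flux was followed kinetically for a further 180 s.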
Of the large screens only hits and unclear results are named; the others gave an inactive call.

CCOC(=O)Cc1c(C)nc2c(-c3ccccc3)c(C)[nH]n2c1=O	D2 PAM-1 34.0
CCN(CC)CCN(Cc1cc2cc3c(cc2[nH]c1=O)OCCO3)C(=S)NCC1CCCO1 (stereo unspecified)	none
CCc1ccc(/C=N/NC(=O)c2cc(-c3ccccc3OC)nc3ccccc23)s1	D2 antagonist 35
CCn1c(=O)sc2cc(NS(=O)(=O)c3ccc(F)c(C)c3)ccc21	none (no result: D2 ag-2, D2 PAM-2, D2 antagonist)
CCOc1ccc(N(C(=O)c2snc(C(N)=O)c2N)C(C)C(=O)NC2CCCCC2)cc1 (stereo unspecified)	none (no result: D2 PAM-1)
O=C(CN1CCC(NC(=O)c2ccco2)CC1)Nc1ccccc1C(F)(F)F	D2 antagonist 49.8
Cc1cccc(NC(=O)C(=O)NCC(c2cccnc2)N2CCOCC2)c1 (stereo unspecified)	none (no result: D2 ag-2, D2 PAM-2, D2 antagonist)
Cc1cc(NC(=O)c2cc(-c3ccc(OC(C)C)cc3)nc3ccccc23)no1	D2 PAM-1 30.1
COc1ccc(NC(=O)Cn2c(=O)nc(-c3ccccc3)c3ccccc32)cc1OC	none (no result: D2 ag-2, D2 PAM-2, D2 antagonist)
Cn1c(-c2nonc2NC(=O)c2ccc(C(C)(C)C)cc2)nc2ccccc21	D2 antagonist 44 (no result: D2 ag-2, D2 PAM-2)
O=C(CSc1nc(=O)[nH]c2c1CCC2)NCc1ccc(Cl)cc1	none (no result: D2 ag-2, D2 PAM-2, D2 antagonist)
CCC(=O)NC1CC2CCCC(C1)N2Cc1ccc(C)cc1 (stereo unspecified)	D2 antagonist 93
O=C(Nc1ccc(Br)c2cccnc12)c1cccc2ccccc12	none (no result: D2 ag-1, D2 ag-2, D2 PAM-2, D2 antagonist)
CCOc1ccc(S(=O)(=O)N2CCCCC2)cc1NC(=O)Cc1ccsc1	D2 antagonist 34
O=C(NCCN1CCN(C(=O)c2ccc(F)cc2)CC1)c1ccc(F)cc1	D2 antagonist 64
COc1ccccc1NC(=O)/C(C#N)=C/c1c(C)nn(-c2ccc(F)cc2)c1Cl	D2 ag-1 32
CN(CC(=O)Nc1ccc(F)c(F)c1F)C(=O)Cc1ccc2c(c1)OCCO2	D2 antagonist 35.1
Fc1ccc(NC(=S)N/N=C/c2cccc(Br)c2)c(F)c1	D2 PAM-1 48
COc1cccc(-c2nnc3sc(C4CCCCC4)nn23)c1	none
COc1cc(N)c(Cl)cc1C(=O)OCC(=O)c1cccs1	D2 antagonist 33
O=C(Nc1ccnn1C1CCN(CCCC2CCCC2)CC1)c1ccccc1Cl	none
COc1ccccc1C(=O)Nc1ccccc1C(=O)N1C(C)CCCC1C (stereo unspecified)	D2 antagonist 48
Cc1cc(=O)[nH]c(N2CCCNCC2)n1	none
CC1=C(C)/C(=N/OC(=O)c2cccc([N+](=O)[O-])c2)C=CC1=O	D2 ag-2 inconclusive, D2 antagonist 34.0
CC(C)N(C(=O)COC(=O)[C@@H]1CC(O)CN1S(=O)(=O)c1ccc(C(C)(C)C)cc1)C(C)C (stereo partly specified)	D2 antagonist 37.8
NC(=O)c1cccnc1	D2 antagonist 40
CCOc1ccc(S(=O)(=O)NCc2cccn2Cc2cccc(C)c2)cc1	none (no result: D2 ag-2, D2 PAM-2, D2 antagonist)
COc1cc(NC(=O)C2CCN(S(=O)(=O)c3c(C)noc3/C=C/c3c(C)cc(C)cc3C)CC2)cc(OC)c1	none (no result: D2 ag-2, D2 PAM-2, D2 antagonist)
Cc1ccc(OCC(=O)N2CCN(C(=O)c3ccco3)CC2)cc1	none
C[C@H](N=C1NS(=O)(=O)c2ccccc21)C(=O)OCc1cc([N+](=O)[O-])cc2c1OCOC2	D2 antagonist 44.6
CCN(C(=O)Cn1c(SCc2ccccc2F)nc2cccnc21)c1ccccc1	none (no result: D2 ag-2, D2 PAM-2, D2 antagonist)
CC(=O)c1cccc(NC(=O)C(C)OC(=O)c2ccc(-n3cnnn3)cc2)c1 (stereo unspecified)	none
CCOC(=O)N1CCN(C(=O)c2ccc(Cn3c(=S)[nH]c4cc(OCC)c(OCC)cc4c3=O)cc2)CC1	none
COc1cccc(Cn2c(=O)n(CCc3ccccc3)c(=O)c3c2c2cc(OC)ccc2n3C)c1	none (no result: D2 ag-2, D2 PAM-2, D2 antagonist)
O=C1c2ccccc2S(=O)(=O)c2cc(C(=O)N(c3ccccn3)c3ccccn3)ccc21	D2 ag-1 37, D2 PAM-2 inconclusive
Cc1cc(C)c(S(=O)(=O)Nn2cnnc2)c(C)c1	D2 antagonist 31.9
O=C(NCc1ccccc1Cl)C1CCCN(C(=O)c2cnn(-c3ccc(F)cc3)c2-n2cccc2)C1 (stereo unspecified)	none (no result: D2 ag-2, D2 PAM-2, D2 antagonist)

Source: PubChem (National Center for Advancing Translational Sciences (NCATS))
